SW480 rereplic: DNA re-replication induction in SW480 cells; SW480 DNA re-replication, Hoechst DNA content imaging, 48 h; actives 1.8% (n = 340,000); Potency, µM (doses to about 46.1 µM), usual class: activators; note: nearly all actives have a fitted effect of over 55% in size
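Treated cells incubate 48 hr (37 C, 5% CO2), are stained 40 min with Hoechst, and nuclear fluorescence is enumerated; a rise in nuclei with high DNA signal marks re-replication.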
ELG1 DNA repair: blocks ELG1-dependent DNA repair in HEK293T cells; HEK293T ELG1-luciferase reporter, luminescence, 16 h; DNA damage induced by 5-fluorouridine; actives 2.3% (n = 330,000); Potency, µM (highest dose often 46.1 µM), actives largely listed as inhibitors; AID 504467; note: nearly all actives have a fitted effect of over 55% in size
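Step one: seed 2,000 cells per well. Step two: pin-transfer compound or DMSO alongside 5-fluorouridine. Step three: incubate 16 hr, 37 °C, 5% CO2. Step four: add ONE-Glo, wait 30 min, read luminescence.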
p53 reactivator: restores transcriptional activity of mutant p53; actives 0.063% (n = 320,000); Potency, µM (doses to about 92.2 µM), usual class: activators; H1299 p53-A138V BP100-luciferase reporter, luminescence, 24 h; note: nearly all actives have a fitted effect of over 45% in size
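p53-null H1299 cells stably carrying temperature-sensitive p53-A138V and a BP100-luciferase reporter were pinned with compounds (4-point, 1:5 series) and held 24 hrs at 37 deg C. Luminescence was read 10 min after detection reagent.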
ELG1 genotoxic: induces genotoxicity in HEK293T cells with luciferase-tagged ELG1; Potency, µM (highest dose often 46 µM), most hits filed as activators; HEK293T ELG1-luciferase reporter, luminescence, 16 h; actives 1.3% (n = 330,000); note: nearly all actives have a fitted effect of over 60% in size
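After overnight (16 hr) compound treatment at 37 °C, ELG1-luciferase HEK293T cells were lysed with ONE-Glo; luminescence quantified 30 min later at room temperature.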
AT treatment: potential ataxia-telangiectasia treatment; F2112 A-T fibroblasts, KAP-1 phosphorylation AlphaLISA; neocarzinostatin DNA damage 30 min before lysis; Potency, µM (top dose mostly 57.5 µM), usual class: activators; actives 0.19% (n = 320,000); AID 485349; note: nearly all actives have a fitted effect of over 45% in size
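ATM-like activity read as KAP-1 phosphorylation via AlphaLISA donor/acceptor antibody pairs after lysis and 6 hr at 25C. Cells were ATM-null patient fibroblasts (F2112, hTERT), dosed 60 min, then exposed to the DSB inducer NCS for 30 min.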
MCF10A rerep: inducers of DNA re-replication in MCF 10A breast cells. MCF 10A DNA re-replication, Hoechst nuclear intensity, 48 h. Potency, µM (titrated, usually from 46.1 µM), hits mostly activators. actives 2.9% (n = 350,000). AID 624296; note: nearly all actives have a fitted effect of over 50% in size
Each line names hits and unclear results; the compound was inactive in the other large screens; ! = not active in a repeat. Most compounds without a hit are left out; they make up all but 7.1% or so of the library. Calls come from the whole dose curve; as a rule, active = well fitted curve in the direction sought with a large enough effect; inconclusive = small, poorly fitted or top-dose-only effect, or another doubt; inactive = no such curve, though single readings can be large; an effect the other way counts as inactive or inconclusive.

O=C(c1cccc(S(=O)(=O)N2CCCC2)c1)c1cccc(S(=O)(=O)N2CCCC2)c1	ELG1 DNA repair 5.8µM
CCN(CC)CCNC(=O)C(Cl)=C1C(Cl)=C(Cl)C(Cl)=C1Cl	SW480 rereplic 11.6µM, MCF10A rerep 10.3µM (no result: ELG1 DNA repair, p53 reactivator, ELG1 genotoxic, AT treatment)
COc1cc2c(cc1OC)C(C)N(C(=O)c1cccc([N+](=O)[O-])c1)CC2 (stereo not given)	ELG1 DNA repair 18µM
CN(C(=O)C(=O)c1cn(CC(=O)N2CCCC2)c2ccccc12)C1CCCCC1	none
CCN(C[C@H]1N[C@@](C)(C(=O)OC)[C@H]2C(=O)N(Cc3ccccc3)C(=O)[C@@H]12)C(=O)c1ccc(C(C)(C)C)cc1	SW480 rereplic inconclusive, ELG1 DNA repair 10.3µM
COc1ccc(S(=O)(=O)N(C)c2ccc(C(=O)N3CCCC3)cc2)cc1OC	ELG1 DNA repair inconclusive
CCOC(=O)c1c(NC(=O)c2ccco2)sc2c1CCCCC2	MCF10A rerep inconclusive
COc1ccc(NC(=O)c2cc3c(s2)CCC(C)C3)cc1S(=O)(=O)N1CCOCC1 (stereo not given)	ELG1 DNA repair 23µM, MCF10A rerep inconclusive (no result: SW480 rereplic)
COc1cc(S(=O)(=O)N2CCN(Cc3ccccc3)CC2)ccc1Br	SW480 rereplic inconclusive, MCF10A rerep 10.3µM
COc1ccc(N2CCN(C(=O)c3cc(-c4ccc(F)cc4)[nH]c3C)CC2)cc1	none
O=C(Nc1ccc(Cl)cc1)N(Cc1nc2ccccc2c(=O)[nH]1)Cc1cccs1	ELG1 DNA repair 18µM, MCF10A rerep inconclusive
COc1ccc(N2CCN(C(=O)c3cc(-c4cc(OC)ccc4OC)nc4ccccc34)CC2)cc1	ELG1 DNA repair 7.3µM (no result: p53 reactivator)
O=C1NC(=O)C(c2ccc(Cl)cc2Cl)N1 (stereo not given)	MCF10A rerep inconclusive (no result: ELG1 DNA repair, p53 reactivator, ELG1 genotoxic, AT treatment)
COC(=O)c1cnn(-c2ccccc2)c1/C=N/NC(=S)Nc1ccccc1	ELG1 DNA repair 21µM
CCN(CC(=O)Nc1ccccc1OC)CC(=O)Nc1ccccc1-c1ccccc1	SW480 rereplic inconclusive, ELG1 DNA repair inconclusive, MCF10A rerep 15µM
CN(CC(=O)Nc1cccc(F)c1)C(=O)CCc1nc2sc3c(c2c(=O)[nH]1)CCCC3	SW480 rereplic inconclusive, ELG1 DNA repair inconclusive, MCF10A rerep inconclusive
Cc1ccc(C(=O)Nc2ccc3c(c2)CCC3)cc1S(=O)(=O)N1CCOCC1	ELG1 DNA repair inconclusive, ELG1 genotoxic inconclusive
CCCn1nc(NC(=O)C2CCCO2)c2cc3cccc(C)c3nc21 (stereo not given)	SW480 rereplic 2.06µM, AT treatment inconclusive, MCF10A rerep inconclusive
CC(=O)[C@@H]1[C@@H](C(=O)c2ccc(C)cc2)[C@]2(C(=O)Nc3ccccc32)[C@H]2C=Cc3cc(F)ccc3N12	SW480 rereplic inconclusive, MCF10A rerep 16µM
Cc1cccnc1Sc1c([N+](=O)[O-])ncn1C	none
Cc1cc(C)nc(N(C#N)CCOc2ccc(Cl)cc2)n1	MCF10A rerep inconclusive
CCOc1cccc(NC(=O)c2ccc(S(=O)(=O)N(C)C)cc2)c1	none
O=C(NCCc1ccccc1)C(=O)NCC1OCCN1S(=O)(=O)c1ccc(F)cc1 (stereo not given)	none (no result: p53 reactivator)
COC(=O)c1cnn(-c2ccc(F)cc2F)c1/C=N/NC(N)=S	ELG1 DNA repair 13µM
O=C1CCC(c2ccccc2)c2ccccc21 (stereo not given)	none (no result: ELG1 DNA repair, p53 reactivator, ELG1 genotoxic, AT treatment)
O=C(/C=C/c1ccc(Cl)cc1)NC(=S)Nc1ccc(C(=O)O)cc1	none
CN(CC(=O)Nc1c(Cl)cccc1Cl)C(=O)Cc1ccc(S(=O)(=O)N2CCOCC2)s1	SW480 rereplic inconclusive
CCN(CC(=O)Nc1ccc(NC(C)=O)cc1)C(=O)C1CCN(C(=O)c2ccccc2C)CC1	SW480 rereplic 3.7µM (no result: ELG1 DNA repair, p53 reactivator, ELG1 genotoxic, AT treatment)
Cn1c(/C(C#N)=C/c2ccncc2)nc2ccccc21	SW480 rereplic 18.4µM, MCF10A rerep inconclusive
Cc1ccccc1NC(=O)c1ccccc1NC(=O)Cc1cccc2ccccc12	ELG1 DNA repair inconclusive, MCF10A rerep inconclusive
CCCCOC(=O)NS(=O)(=O)c1sc(CC(C)C)cc1-c1ccc(Cn2c(CC)nc3c(C)cc(C)nc32)cc1	ELG1 DNA repair 13µM (no result: SW480 rereplic, MCF10A rerep)
CC1(C)Cc2c(C#N)c(SCC(=O)c3ccccc3)nc(N3CCOCC3)c2CO1	SW480 rereplic inconclusive, ELG1 DNA repair 1.3µM, MCF10A rerep inconclusive
Cc1cccc2cc3c(NC(=O)CC(C)C)nn(C)c3nc12	SW480 rereplic inconclusive, AT treatment inconclusive, MCF10A rerep inconclusive
O=S(=O)(NCC(O)c1ccccc1)c1cc(Cl)sc1Cl (stereo not given)	none
O=C(c1cc(COc2ccc(F)cc2F)on1)N1CCSCC1	ELG1 DNA repair inconclusive, ELG1 genotoxic 21µM
CC(=O)Nc1cccc(C(=O)/C=C/c2ccc(C)cc2)c1	SW480 rereplic inconclusive, p53 reactivator inconclusive, AT treatment inconclusive, MCF10A rerep 21µM
Cc1c(Cn2ccnc2)c2ccccc2n1CCC(=O)O	none (no result: ELG1 DNA repair, p53 reactivator, ELG1 genotoxic, AT treatment)
N#CCC(=O)Nc1sc2c(c1C(N)=O)CCCC2	MCF10A rerep 23µM
CC(C)Oc1ccc(S(=O)(=O)N2CCOCC2)cc1NC(=O)CCCSc1ccccc1	ELG1 DNA repair inconclusive
CC1CCc2c(sc(NC(=O)CN3CCN(C(=O)c4ccco4)CC3)c2C#N)C1 (stereo not given)	ELG1 DNA repair 16.4µM, MCF10A rerep inconclusive
COc1ccc(S(=O)(=O)N2CCCCCC2)cc1C(=O)N(C)Cc1ccc(Cl)cc1Cl	ELG1 DNA repair inconclusive, MCF10A rerep 2.06µM
CCc1ccc(-c2cc(C(F)(F)F)n3nc(C(=O)Nc4c(C)nn(Cc5ccccc5C)c4C)cc3n2)s1	SW480 rereplic 2.6µM, ELG1 DNA repair inconclusive, MCF10A rerep inconclusive
COc1ccccc1CNC(=O)CCNS(=O)(=O)c1cc(Br)cnc1N	none
Nc1ccccc1C#CC(=O)c1ccccc1	SW480 rereplic inconclusive, MCF10A rerep 8.2µM
COc1ccc(NC(=O)c2cc(-c3cc(C)cc(C)c3O)n[nH]2)cc1Cl	ELG1 DNA repair 20.6µM, MCF10A rerep inconclusive
Cc1ccc(NC(=O)c2sc3ncn(CC(=O)N4CCOCC4)c(=O)c3c2C)c(Br)c1	none
COC(=O)[C@H]1[C@H]2C[C@@H]3c4[nH]c5cc(OC)ccc5c4CCN3C[C@H]2C[C@@H](OC(=O)c2cc(OC)c(OC)c(OC)c2)[C@@H]1OC	SW480 rereplic inconclusive, ELG1 DNA repair 10µM, MCF10A rerep 30µM!
CCOc1ccc(NC(=O)CSc2nc(-c3cccs3)cc(C(F)(F)F)n2)c([N+](=O)[O-])c1	MCF10A rerep 12µM
